The text below walks through data of article PMC7862700, “An all-to-all approach to the identification of sequence-specific readers for epigenetic DNA modifications on cytosine”.

Holding throughout (experiment): DAPPL (digital affinity profiling via proximity ligation, sequencing); 10 mM Tris-HCl pH 7.5, 50 mM NaCl, 1 mM DTT, 4% glycerol, room temperature, 30 min; GST-TFs on glutathione beads, 16-mer random dsDNA library, 0.1% formaldehyde crosslink after washing; high values mean tight binding
What all share (details): protein: recombinant; tags: N-terminal GST; dsDNA, one strand shown

The target in one assay is T1, ERF (Homo sapiens, UniProt P50548 1-548).
T1 sequence: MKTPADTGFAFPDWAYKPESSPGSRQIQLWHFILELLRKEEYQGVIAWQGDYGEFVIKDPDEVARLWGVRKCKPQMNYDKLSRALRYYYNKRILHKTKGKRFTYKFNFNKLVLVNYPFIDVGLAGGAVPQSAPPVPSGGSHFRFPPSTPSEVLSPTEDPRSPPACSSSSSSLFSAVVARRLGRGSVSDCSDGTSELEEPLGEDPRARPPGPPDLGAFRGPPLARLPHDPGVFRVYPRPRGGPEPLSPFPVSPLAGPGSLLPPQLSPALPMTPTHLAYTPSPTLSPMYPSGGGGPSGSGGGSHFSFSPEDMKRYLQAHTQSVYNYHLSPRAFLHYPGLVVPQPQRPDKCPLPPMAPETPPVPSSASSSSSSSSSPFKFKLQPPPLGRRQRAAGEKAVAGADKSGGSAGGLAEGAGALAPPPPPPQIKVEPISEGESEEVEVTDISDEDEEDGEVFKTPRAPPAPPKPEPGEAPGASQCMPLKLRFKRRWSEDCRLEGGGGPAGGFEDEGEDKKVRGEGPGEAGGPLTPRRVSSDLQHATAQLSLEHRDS
A digest of the protocol: (§1)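 A tag-only sample was pooled with DNA-barcoded human transcription factors that had been expressed in yeast as GST fusions and captured on glutathione beads. The pools were incubated for 30 min at room temperature with 200 nmole of a random double-stranded 16-mer DNA library in Tris/NaCl/DTT/glycerol buffer, then washed, crosslinked with 0.1% formaldehyde, proximity-ligated (BsaI/T4 ligase, 1 h, 37 °C), PCR-amplified and sequenced on an Illumina NextSeq500. Binding signal is each hexamer's read frequency for a factor divided by its frequency for the tag-only sample.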

A further assay concerns the target T2, ETV3L (Homo sapiens, UniProt Q6ZN32 1-361).
T2 sequence: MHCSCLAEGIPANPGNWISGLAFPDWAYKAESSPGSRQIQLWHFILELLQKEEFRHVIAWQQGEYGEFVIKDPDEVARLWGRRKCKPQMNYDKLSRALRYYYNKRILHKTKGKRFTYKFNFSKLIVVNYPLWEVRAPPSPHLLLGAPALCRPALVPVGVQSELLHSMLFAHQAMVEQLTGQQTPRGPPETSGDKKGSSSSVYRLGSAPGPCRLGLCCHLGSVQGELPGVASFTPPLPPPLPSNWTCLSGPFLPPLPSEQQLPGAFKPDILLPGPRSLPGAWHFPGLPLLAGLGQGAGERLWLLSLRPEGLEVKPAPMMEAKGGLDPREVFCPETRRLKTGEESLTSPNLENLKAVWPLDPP
A digest of the protocol: as §1

A further assay deals with T3, ETS2 (Homo sapiens, UniProt P15036 1-469).
T3 sequence: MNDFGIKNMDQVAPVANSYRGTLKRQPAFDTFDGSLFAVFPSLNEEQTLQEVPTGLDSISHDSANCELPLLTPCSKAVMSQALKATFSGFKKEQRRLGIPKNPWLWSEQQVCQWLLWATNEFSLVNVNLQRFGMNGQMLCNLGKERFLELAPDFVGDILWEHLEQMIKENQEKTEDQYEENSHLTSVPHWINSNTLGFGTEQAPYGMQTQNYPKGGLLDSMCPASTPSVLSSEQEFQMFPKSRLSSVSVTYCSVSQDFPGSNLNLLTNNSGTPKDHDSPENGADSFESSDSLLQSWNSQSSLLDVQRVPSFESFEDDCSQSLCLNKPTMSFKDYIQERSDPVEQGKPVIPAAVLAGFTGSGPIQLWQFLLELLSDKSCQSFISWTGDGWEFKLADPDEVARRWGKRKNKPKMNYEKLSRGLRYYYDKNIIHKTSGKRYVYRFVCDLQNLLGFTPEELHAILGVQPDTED
The procedure, abridged:
as §1

The next assay deals with T4, SPDEF (Homo sapiens, UniProt O95238 1-335).
T4 sequence: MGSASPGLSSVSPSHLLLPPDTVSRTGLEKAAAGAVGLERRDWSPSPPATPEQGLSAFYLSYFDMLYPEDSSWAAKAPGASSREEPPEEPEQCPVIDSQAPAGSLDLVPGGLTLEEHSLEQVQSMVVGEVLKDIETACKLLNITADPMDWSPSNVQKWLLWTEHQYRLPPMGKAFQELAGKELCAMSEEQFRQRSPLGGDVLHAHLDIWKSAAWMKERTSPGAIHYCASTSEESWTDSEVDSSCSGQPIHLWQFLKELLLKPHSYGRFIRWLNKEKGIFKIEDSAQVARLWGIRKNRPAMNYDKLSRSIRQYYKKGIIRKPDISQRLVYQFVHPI
The procedure, abridged: as §1

The target in a further assay is T5, ETV7 (Homo sapiens, UniProt Q9Y603 1-341).
T5 sequence: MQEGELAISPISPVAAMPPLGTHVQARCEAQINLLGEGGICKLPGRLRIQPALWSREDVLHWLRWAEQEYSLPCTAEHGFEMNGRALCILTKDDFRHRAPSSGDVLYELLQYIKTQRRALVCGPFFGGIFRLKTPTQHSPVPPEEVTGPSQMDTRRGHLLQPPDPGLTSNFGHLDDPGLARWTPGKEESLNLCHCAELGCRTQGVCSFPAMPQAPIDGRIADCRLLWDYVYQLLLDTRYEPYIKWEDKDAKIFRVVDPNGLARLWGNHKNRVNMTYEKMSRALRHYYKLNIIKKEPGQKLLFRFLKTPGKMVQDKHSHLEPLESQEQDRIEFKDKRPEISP
The procedure, abridged: as §1

For the next assay, the target named is T6, ELF5 (Homo sapiens, UniProt Q9UKW6-2 1-255).
T6 sequence: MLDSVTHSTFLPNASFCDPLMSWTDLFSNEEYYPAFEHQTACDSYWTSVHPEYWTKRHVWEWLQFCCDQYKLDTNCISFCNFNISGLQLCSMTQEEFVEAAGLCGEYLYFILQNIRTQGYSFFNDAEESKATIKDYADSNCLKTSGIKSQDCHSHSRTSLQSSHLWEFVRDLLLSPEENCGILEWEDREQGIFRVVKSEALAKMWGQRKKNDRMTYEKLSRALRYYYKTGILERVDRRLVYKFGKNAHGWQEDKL
The procedure, abridged:
as §1

The target of the next assay is T7, ETV3 (Homo sapiens, UniProt P41162-2 1-143).
T7 sequence: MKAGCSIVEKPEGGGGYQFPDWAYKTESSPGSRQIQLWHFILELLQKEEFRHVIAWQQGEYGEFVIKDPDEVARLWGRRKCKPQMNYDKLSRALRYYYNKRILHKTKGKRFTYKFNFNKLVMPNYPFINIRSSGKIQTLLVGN
A digest of the protocol: as §1

A further assay deals with ETV6 (Homo sapiens, UniProt P41212 1-452). The procedure, abridged: as §1
Sequence of ETV6 (P41212 whole entry): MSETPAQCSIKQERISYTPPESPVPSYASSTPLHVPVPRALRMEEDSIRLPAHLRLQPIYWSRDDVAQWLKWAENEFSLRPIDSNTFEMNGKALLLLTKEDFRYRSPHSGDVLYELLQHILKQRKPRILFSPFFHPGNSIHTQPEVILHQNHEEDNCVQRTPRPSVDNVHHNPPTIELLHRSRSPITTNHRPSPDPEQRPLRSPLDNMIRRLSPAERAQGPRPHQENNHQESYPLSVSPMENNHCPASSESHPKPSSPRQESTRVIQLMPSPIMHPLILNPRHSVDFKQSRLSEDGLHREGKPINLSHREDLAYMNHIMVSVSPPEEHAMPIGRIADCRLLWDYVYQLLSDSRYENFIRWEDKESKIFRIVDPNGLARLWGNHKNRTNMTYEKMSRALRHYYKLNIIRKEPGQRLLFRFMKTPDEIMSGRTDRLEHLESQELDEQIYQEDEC

Regarding CACCGA, the binding signal with ERF was 1.05 fold enrichment (6-mer frequency, TF over GST control); in the assay with ETV3L, 1.02 fold enrichment (6-mer frequency, TF over GST control); with ETS2, 1.12 fold enrichment (6-mer frequency, TF over GST control); with SPDEF, 1.04 fold enrichment (6-mer frequency, TF over GST control); with ETV7 it was 1.11 fold enrichment (6-mer frequency, TF over GST control); with ELF5, 1.04 fold enrichment (6-mer frequency, TF over GST control). Besides, the binding signal was 1.01 fold enrichment (6-mer frequency, TF over GST control) with ETV3 and 1.03 fold enrichment (6-mer frequency, TF over GST control) in the assay with ETV6.
For the sequence CGGATG, the binding signal with ERF is 1.39 fold enrichment (6-mer frequency, TF over GST control); with ETV3L, 1.62 fold enrichment (6-mer frequency, TF over GST control); with ETS2, 1.83 fold enrichment (6-mer frequency, TF over GST control); with SPDEF, 3.14 fold enrichment (6-mer frequency, TF over GST control); in the assay with ETV7 it was 1.41 fold enrichment (6-mer frequency, TF over GST control); in the assay with ELF5, 1.75 fold enrichment (6-mer frequency, TF over GST control). For the same sequence, the binding signal with ETV3 is 1.75 fold enrichment (6-mer frequency, TF over GST control); with ETV6 it was 1.5 fold enrichment (6-mer frequency, TF over GST control).
Regarding GCCTTT, the binding signal in the assay with ERF is 1.29 fold enrichment (6-mer frequency, TF over GST control); with ETV3L it was 1.27 fold enrichment (6-mer frequency, TF over GST control); with ETS2, 1.14 fold enrichment (6-mer frequency, TF over GST control); with SPDEF, 1.15 fold enrichment (6-mer frequency, TF over GST control); in the assay with ETV7, 1.18 fold enrichment (6-mer frequency, TF over GST control); with ELF5, 1.3 fold enrichment (6-mer frequency, TF over GST control). In addition, the binding signal was 1.33 fold enrichment (6-mer frequency, TF over GST control) with ETV3 and 1.38 fold enrichment (6-mer frequency, TF over GST control) with ETV6.
For ACCCTC, the binding signal with ERF was 1.19 fold enrichment (6-mer frequency, TF over GST control); with ETV3L, 1.08 fold enrichment (6-mer frequency, TF over GST control); in the assay with ETS2, 1.19 fold enrichment (6-mer frequency, TF over GST control); with SPDEF, 1.11 fold enrichment (6-mer frequency, TF over GST control); in the assay with ETV7, 1.13 fold enrichment (6-mer frequency, TF over GST control); with ELF5 it was 1.06 fold enrichment (6-mer frequency, TF over GST control). In addition, the binding signal was 1.16 fold enrichment (6-mer frequency, TF over GST control) in the assay with ETV3 and 1.12 fold enrichment (6-mer frequency, TF over GST control) with ETV6.
For the sequence TACGTC, the binding signal with ERF is 1.08 fold enrichment (6-mer frequency, TF over GST control); in the assay with ETV3L it was 1.27 fold enrichment (6-mer frequency, TF over GST control); with ETS2, 1.2 fold enrichment (6-mer frequency, TF over GST control); with SPDEF, 1.33 fold enrichment (6-mer frequency, TF over GST control); with ETV7, 1.27 fold enrichment (6-mer frequency, TF over GST control); with ELF5, 1.23 fold enrichment (6-mer frequency, TF over GST control). In addition, the binding signal with ETV3 was 1.14 fold enrichment (6-mer frequency, TF over GST control); with ETV6 it was 1.37 fold enrichment (6-mer frequency, TF over GST control).
For the sequence ACCTCA, the binding signal was 1.23 fold enrichment (6-mer frequency, TF over GST control) in the assay with ERF; 1.29 fold enrichment (6-mer frequency, TF over GST control) in the assay with ETV3L; 1.21 fold enrichment (6-mer frequency, TF over GST control) in the assay with ETS2; 1.09 fold enrichment (6-mer frequency, TF over GST control) in the assay with SPDEF; 1.04 fold enrichment (6-mer frequency, TF over GST control) with ETV7; 1.11 fold enrichment (6-mer frequency, TF over GST control) with ELF5. In addition, the binding signal was 1.18 fold enrichment (6-mer frequency, TF over GST control) with ETV3 and 1.17 fold enrichment (6-mer frequency, TF over GST control) with ETV6.
Take ATGTCA: the binding signal in the assay with ERF is 1.2 fold enrichment (6-mer frequency, TF over GST control); with ETV3L, 1.2 fold enrichment (6-mer frequency, TF over GST control); in the assay with ETS2, 1.2 fold enrichment (6-mer frequency, TF over GST control); in the assay with SPDEF, 1.1 fold enrichment (6-mer frequency, TF over GST control); in the assay with ETV7 it was 1.02 fold enrichment (6-mer frequency, TF over GST control); with ELF5, 1.09 fold enrichment (6-mer frequency, TF over GST control). Moreover, the binding signal with ETV3 is 1.12 fold enrichment (6-mer frequency, TF over GST control); in the assay with ETV6, 1.11 fold enrichment (6-mer frequency, TF over GST control).
For AAATTA, the binding signal was 1.26 fold enrichment (6-mer frequency, TF over GST control) with ERF; 1.31 fold enrichment (6-mer frequency, TF over GST control) with ETV3L; 1.27 fold enrichment (6-mer frequency, TF over GST control) with ETS2; 1.18 fold enrichment (6-mer frequency, TF over GST control) with SPDEF; 1.32 fold enrichment (6-mer frequency, TF over GST control) with ETV7; 1.24 fold enrichment (6-mer frequency, TF over GST control) in the assay with ELF5. For the same sequence, the binding signal is 1.29 fold enrichment (6-mer frequency, TF over GST control) with ETV3 and 1.25 fold enrichment (6-mer frequency, TF over GST control) in the assay with ETV6.
